Laboratory results reported in paper PMC12864922, “TDP-43 directly inhibits mRNA accumulation in neurites through modulation of mRNA stability”.
Over roughly 9,900 sequences, “r (bound/input frequency ratio)” has its median near 0.7; the highest 2% begin near 6.5. The sample as a whole holds a higher share of the highest values than the screen did.

B1: ENSMUSG00000061578.722|Ksr2 (ssRNA)
RNA: GGGAGUUCUACAGUCCGACGAUCGCUUCGAUAUCCGCAUGCUAUCUCUGAAUGUACGUGGGGGACUCCAACAGAUGUUGGGAGAAGACUCAAUAUGAGCAUACGGGGUCAUUGUUCAAUCCUGUAUCAAGACCUUGGAGUUGUCUAAGGCUGUGGGUUUUAAAUACCUGCUGCAGGCCUCCCAUCUCUGGCUCUUUGUUUCCACUCUGGCCCAAGUUUGAGUCUCCAUAUGGGCCCUUCCUGUCCUCAUGCCCUGCCUGUCUUCAUUCCACCCAUCCACCCUCCUAAGGAUUGGUCUUGUUCCCUCUUGCGGUCGCACUAGUGUGGAAUUCUCGGGUGUCAAGG
B2: ENSMUSG00000058297.267|Spock2 (ssRNA)
RNA: GGGAGUUCUACAGUCCGACGAUCGCUUCGAUAUCCGCAUGCUAUGAUAUAUUUGAUGAAGAAUUCCUUACCUGGGCCUCUGAUACCCUUUGGUACGCGUACGUGUGUGUGGCGCGUAUACGUGUGUGUGUGUGUGUGUGUGUGUGUGUGUGUGUGUGUGUGUGAGAGAGAGAGAGAGAGAGAGAGAGAGAGAGAGAGAGAAAGAGAGAGAGAAUGAGAGAGAAUGAGAGAGAGAAUACCCGAGGGCCACCCUGAUGCCCAGGAAGAGUGAGGGCAGCCCCCUGUGUGGUGGAAGAGGCUGGGCCUCUUGCGGUCGCACUAGUGUGGAAUUCUCGGGUGUCAAGG
B3: ENSMUSG00000058297.271|Spock2 (ssRNA)
RNA: GGGAGUUCUACAGUCCGACGAUCGCUUCGAUAUCCGCAUGCUAUACCUGGGCCUCUGAUACCCUUUGGUACGCGUACGUGUGUGUGGCGCGUAUACGUGUGUGUGUGUGUGUGUGUGUGUGUGUGUGUGUGUGUGUGUGAGAGAGAGAGAGAGAGAGAGAGAGAGAGAGAGAGAGAAAGAGAGAGAGAAUGAGAGAGAAUGAGAGAGAGAAUACCCGAGGGCCACCCUGAUGCCCAGGAAGAGUGAGGGCAGCCCCCUGUGUGGUGGAAGAGGCUGGGCAGCUAGCUACUGGGGACCUUGUGCCUCUUGCGGUCGCACUAGUGUGGAAUUCUCGGGUGUCAAGG
B4: ENSMUSG00000058297.266|Spock2 (ssRNA)
RNA: GGGAGUUCUACAGUCCGACGAUCGCUUCGAUAUCCGCAUGCUAUUUCCUUGAUAUAUUUGAUGAAGAAUUCCUUACCUGGGCCUCUGAUACCCUUUGGUACGCGUACGUGUGUGUGGCGCGUAUACGUGUGUGUGUGUGUGUGUGUGUGUGUGUGUGUGUGUGUGUGUGAGAGAGAGAGAGAGAGAGAGAGAGAGAGAGAGAGAGAAAGAGAGAGAGAAUGAGAGAGAAUGAGAGAGAGAAUACCCGAGGGCCACCCUGAUGCCCAGGAAGAGUGAGGGCAGCCCCCUGUGUGGUGGAAGAGGCUCUUGCGGUCGCACUAGUGUGGAAUUCUCGGGUGUCAAGG
B5: ENSMUSG00000058297.268|Spock2 (ssRNA)
RNA: GGGAGUUCUACAGUCCGACGAUCGCUUCGAUAUCCGCAUGCUAAUUUGAUGAAGAAUUCCUUACCUGGGCCUCUGAUACCCUUUGGUACGCGUACGUGUGUGUGGCGCGUAUACGUGUGUGUGUGUGUGUGUGUGUGUGUGUGUGUGUGUGUGUGUGAGAGAGAGAGAGAGAGAGAGAGAGAGAGAGAGAGAGAAAGAGAGAGAGAAUGAGAGAGAAUGAGAGAGAGAAUACCCGAGGGCCACCCUGAUGCCCAGGAAGAGUGAGGGCAGCCCCCUGUGUGGUGGAAGAGGCUGGGCAGCUAGCUCUUGCGGUCGCACUAGUGUGGAAUUCUCGGGUGUCAAGG
B6: ENSMUSG00000031028.129|Tub (ssRNA)
RNA: GGGAGUUCUACAGUCCGACGAUCGCUUCGAUAUCCGCAUGCUACCAAAUAUCUGAGUGGAUGGGGAUGAUAGGAGUCAUCCAGUAGACUCCCUACAUCAGGGCUCUCAGCAGCCCCAGCACAACACCUAUGACACACACACAGGAUCUAGGUCACCAUUCAAGUAAUGGUAUGCUUCAGGAAGAAUGUCCUCUCUGGGAAGACUCAGCUCCCAUUAUUGCCAGCAUGCCAUGAUCAGUGAGGGCUGUGUGCCAUGCUUAGGGGGAUGGCGCAGGGUGAGGGGAGCAGAGGAUAUUUUAGGGCCCUCUUGCGGUCGCACUAGUGUGGAAUUCUCGGGUGUCAAGG
B7: ENSMUSG00000058297.78|Spock2 (ssRNA)
RNA: GGGAGUUCUACAGUCCGACGAUCGCUUCGAUAUCCGCAUGCUACUCAGCCCAACACCUGGAAUCCCUGCCCUGCCUAAUCAGCCCUACCCCAUCCUGCCUUUCUUCCUUCCUCUUCUGAGGCCAGGGAGAGGGAGGGAGGGCAGGCAGCUGAAAGCUGAGCGUCCUCCCCAAAUUGGGCUGAUUUGAUAUGAAAGCCCCACCACGGUCUUGUGGUGAUGAGGCAGGACCUGUACACACAGCAAGGCUUACUAUCCGUCUCCUGACAUCCGAAGAGCUCGUCGCAGGUGUGUCUAAUGGCCCUUCUCUUGCGGUCGCACUAGUGUGGAAUUCUCGGGUGUCAAGG
B8: ENSMUSG00000031028.156|Tub|40:45;125:130 (ssRNA)
RNA: GGGAGUUCUACAGUCCGACGAUCGCUUCGAUAUCCGCAUGCUAAGCUCCCAUUAUUGCCAGCAUGCCAUGAUCAGUGAGGGCACACACCCAUGCUUAGGGGGAUGGCGCAGGGUGAGGGGAGCAGAGGAUAUUUUAGGGCCACAAGAGCUCAGAGGUAGCGGACCUCACACACGUUCACCAACAGCAAUGCUGAUCCCUGAGUAUAGGGCACAUGUCUCUUGGUUACCUCACUGGUUAAUGGCAGAGUUGAGAACCUCAAAUUCUUUUGUUCCUACUGUUGCCCAGAAACUAGACUCUCUGACCUCUUGCGGUCGCACUAGUGUGGAAUUCUCGGGUGUCAAGG
B9: ENSMUSG00000028439.157|Fam219a (ssRNA)
RNA: GGGAGUUCUACAGUCCGACGAUCGCUUCGAUAUCCGCAUGCUAUAGCUCAAAGUCCAGGAGCCAGGCUUCCAGAAAGGCUCUUCAAGAGCAAGCUUAAGGAAAUACAGUGAGCCAAGUGGCUGUAUGAUAUGGUAUGGUAUGGUAUGGUAUGGUAUGGUAUGGUAUGCACAUGUGUGUGCAUGUGUGUGUGCCUGUGUGUGUGCGUGUGCGUGUGUGUAUGUGUGUGCGUGUGUGUGUGUGUGUGUUGUACCCGAGUGUGUGUUGAGCCUAUCUGUCCAGGGAACCAGAUUGGUGUCCGAGAUCUCUUGCGGUCGCACUAGUGUGGAAUUCUCGGGUGUCAAGG
B10: ENSMUSG00000028439.156|Fam219a (ssRNA)
RNA: GGGAGUUCUACAGUCCGACGAUCGCUUCGAUAUCCGCAUGCUAUCACCCUAGCUCAAAGUCCAGGAGCCAGGCUUCCAGAAAGGCUCUUCAAGAGCAAGCUUAAGGAAAUACAGUGAGCCAAGUGGCUGUAUGAUAUGGUAUGGUAUGGUAUGGUAUGGUAUGGUAUGGUAUGCACAUGUGUGUGCAUGUGUGUGUGCCUGUGUGUGUGCGUGUGCGUGUGUGUAUGUGUGUGCGUGUGUGUGUGUGUGUGUUGUACCCGAGUGUGUGUUGAGCCUAUCUGUCCAGGGAACCAGAUUGGUGUCCUCUUGCGGUCGCACUAGUGUGGAAUUCUCGGGUGUCAAGG

The binders below were run against TDP-43 (Homo sapiens, UniProt Q13148 1-414) (assay: RNA Bind-n-Seq with designed 260-mer pool; 25 mM Tris-HCl, 150 mM KCl, 3 mM MgCl2, BSA (printed 500 mg/mL), 20 units/mL SUPERase IN; pH not stated; 500 nM RNA pool, 1 h, 4 C; TDP-43 5, 50, 500 nM; high values mean tight binding). Details: protein: recombinant; tags: SBP (GST cleaved off with PreScission; pGEX-GST-SBP).
TDP-43, sequence (Q13148 whole entry): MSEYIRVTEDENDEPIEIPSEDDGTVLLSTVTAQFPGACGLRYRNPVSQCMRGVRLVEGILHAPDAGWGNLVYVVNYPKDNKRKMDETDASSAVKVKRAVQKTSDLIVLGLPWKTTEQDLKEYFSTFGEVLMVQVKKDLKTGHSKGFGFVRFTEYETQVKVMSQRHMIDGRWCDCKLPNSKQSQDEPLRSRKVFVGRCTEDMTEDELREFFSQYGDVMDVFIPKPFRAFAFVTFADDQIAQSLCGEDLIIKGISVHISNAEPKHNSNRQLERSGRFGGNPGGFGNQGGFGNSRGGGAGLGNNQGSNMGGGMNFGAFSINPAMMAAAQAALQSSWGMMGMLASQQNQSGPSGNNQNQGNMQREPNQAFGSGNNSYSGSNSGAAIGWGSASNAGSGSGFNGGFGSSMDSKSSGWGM
How it was run: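 An in vitro-transcribed pool of 260-nt 3′ UTR oligos (500 nM) was incubated for 1 h at 4 °C with recombinant SBP-tagged TDP-43 at 5, 50 or 500 nM held on streptavidin beads. The buffer contained 25 mM Tris-HCl, 150 mM KCl, 3 mM MgCl2, BSA and SUPERase IN. Biotin-eluted bound RNA was sequenced, and binding, R, is each oligo's normalized read abundance in the bound sample over that in input.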
For B1, the binding signal was 1.64 R (bound/input frequency ratio).
With B2 the binding signal was 8.95 R (bound/input frequency ratio).
For B3, the binding signal was 8.28 R (bound/input frequency ratio).
B4 was tested, and the binding signal was 5.83 R (bound/input frequency ratio).
B5 was tested, and the binding signal was 2.37 R (bound/input frequency ratio).
For B6, the binding signal was 0.521 R (bound/input frequency ratio).
B7 was tested, and the binding signal was 0.631 R (bound/input frequency ratio).
B8 was tested, and the binding signal was 0.266 R (bound/input frequency ratio).
B9 was tested, and the binding signal was 7.39 R (bound/input frequency ratio).
B10 was tested, and the binding signal was 6.74 R (bound/input frequency ratio).
